{
  "source": "PubChem BioAssay (NCATS)",
  "note": "Results filed as inconclusive are left out. A call without a number means that no potency is given here. Unmarked numbers belong to inactive results. Activity calls are given as the source filed them. Calls follow the shape of the dose curve; as a rule, active = well fitted inhibition curve with a large enough effect; inconclusive = small, poorly fitted or top-dose-only effect; inactive = flat fitted curve, though single readings scatter.",
  "data": [
    {"target": "Phospholipid hydroperoxide glutathione peroxidase GPX4 (Homo sapiens) (UniProt P36969)", "sequence (P36969 whole entry, looked up)": "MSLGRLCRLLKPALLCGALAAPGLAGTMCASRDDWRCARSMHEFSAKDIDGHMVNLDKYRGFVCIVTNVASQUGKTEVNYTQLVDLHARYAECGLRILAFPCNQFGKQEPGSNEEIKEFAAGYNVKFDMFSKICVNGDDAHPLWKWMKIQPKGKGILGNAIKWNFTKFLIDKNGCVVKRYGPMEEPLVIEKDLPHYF", "test": "Primary qHTS Assay for Inhibitors of Recombinant Selenoprotein Glutathione Peroxidase 4 (GPX4) (AID 1845192); also: nearly all actives have a fitted effect of over 65% in size", "conditions": "recombinant GPX4, GR-coupled NADPH fluorescence, 15 min; series mostly up to 50 µM", "outline": "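qHTS, GR-coupled: GPX4 200 nM + cpd 30 min RT → GSH 1 mM, NADPH 0.5 mM, GR 100 nM → CHP 0.5 mM start; fluor 340/450 at t0 and t15 min; no-enzyme wells as control.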", "values": [
      {"smiles": "CN(NC(=O)CC(=O)NN(C)C(=S)c1ccccc1)C(=S)c1ccccc1", "Potency": "inactive"},
      {"smiles": "CC(=O)N(O)CCCCCN1C(=O)CCC1=O", "Potency": "inactive"},
      {"smiles": "CCOC(=O)c1c(C)nn(-c2cccc([N+](=O)[O-])c2)c1C", "Potency": "inactive"},
      {"smiles": "CC(/C=C/C1(O)C2(C)COC1(C)CC(=O)C2)O[C@@H]1O[C@H](CO)[C@@H](O)[C@H](O)[C@H]1O", "note": "(some centres undefined)", "Potency": "inactive"},
      {"smiles": "O=C(/C=C/c1ccc(O)cc1)O[C@H]1[C@@H]2C=CO[C@@H](O[C@@H]3O[C@H](CO)[C@@H](O)[C@H](O)[C@H]3O)[C@@H]2[C@@]2(CO)O[C@@H]12", "Potency": "inactive"},
      {"smiles": "CC(C#N)C(C)O[C@@H]1O[C@H](CO)[C@@H](O)[C@H](O)[C@H]1O", "note": "(some centres undefined)", "Potency": "inactive"},
      {"smiles": "CC1(C)CCC[C@@]2(C)[C@H]1[C@H](O)C=C1COC(=O)[C@@]12O", "Potency": "inactive"},
      {"smiles": "CNC(=O)c1ccc(Nc2ncc(C(F)(F)F)c(NCc3nccnc3N(C)S(C)(=O)=O)n2)cc1", "Potency": "inactive"},
      {"smiles": "COc1cc(COC2OC(CO)C(O)C(O)C2O)cc(OC)c1O", "note": "(centres undefined)", "Potency": "inactive"},
      {"smiles": "C[C@H]1[C@H](C)CC[C@]2(C(=O)O[C@@H]3O[C@H](CO)[C@@H](O)[C@H](O)[C@H]3O)CC[C@]3(C(=O)O)C(=CCC4[C@@]5(C)CC[C@H](O[C@@H]6O[C@H](CO)[C@@H](O)[C@H](O)[C@H]6O)C(C)(C)C5CC[C@]43C)[C@H]12", "note": "(some centres undefined)", "Potency": "inactive"},
      {"smiles": "COC(=O)C12C(=O)C(C)=C(O)C1(C)C(C)=CC1C34CCC(OC3=O)C(C)(C)C4CCC12C", "note": "(centres undefined)", "Potency": "inactive"},
      {"smiles": "O=c1c2ccccc2nc2n1CCC2O", "note": "(centres undefined)", "Potency": "inactive"},
      {"smiles": "CC(=O)NC(CCC(=O)O)C(=O)NCCc1ccc(O)cc1", "note": "(centres undefined)", "Potency": "inactive"},
      {"smiles": "C=C(C)[C@@H]1CC[C@](C)(O)[C@@H](OC(=O)c2ccccc2)C1", "Potency": "inactive"},
      {"smiles": "CC(=O)N1CCN(NC(=O)c2ccc(F)cc2)CC1", "Potency": "inactive"},
      {"smiles": "COC(=O)CC1(O)C(=O)Nc2ccccc21", "note": "(centres undefined)", "Potency": "inactive"},
      {"smiles": "CCCn1cnc2c(NCc3ccccc3)nc(N[C@H](CC)CO)nc21", "Potency": "inactive"},
      {"smiles": "COc1cc2c(cc1O)C1(Cc3ccc4c(c3C1=O)OCO4)N(C)CC2", "note": "(centres undefined)", "Potency": "inactive"},
      {"smiles": "C=C1CCC2[C@@](C)(C=O)CCC[C@]2(C)[C@H]1CC/C(C)=C/CO", "note": "(some centres undefined)", "Potency": "inactive"},
      {"smiles": "C/C=C(\\C)C(=O)OC[C@H]1O[C@H](O[C@H]2O[C@H](CO)[C@@H](OC(=O)/C(C)=C/C)[C@H](O)[C@H]2O[C@@H]2O[C@H](CO)[C@@H](O)[C@H](O)[C@H]2O)[C@H](O[C@@H]2O[C@H](CO)[C@@H](O)[C@H](O)[C@H]2O)[C@@H](O)[C@@H]1O", "Potency": "inactive"},
      {"smiles": "C/C=C(\\C)C(=O)O[C@@H]1CC2[C@@H](CC=C3C[C@@H](O[C@H]4C[C@H](OC)[C@H](O[C@H]5C[C@H](OC)[C@H](O[C@H]6C[C@H](OC)[C@H](O[C@H]7C[C@@H](OC)[C@H](O[C@@H]8O[C@H](CO)[C@@H](O)[C@H](O)[C@H]8O)[C@@H](C)O7)[C@@H](C)O6)[C@@H](C)O5)[C@@H](C)O4)CC[C@@]32C)[C@@]2(O)CC[C@H](C(C)=O)[C@@]12C", "note": "(some centres undefined)", "activity change, negative = inhibition": "-7.77% [at 9.73 µM]"},
      {"smiles": "CC1CCC2C(C(=O)O)=CC3CC(C)(C)CC132", "note": "(centres undefined)", "Potency": "inactive"},
      {"smiles": "COc1ccc(/C=C/C(=O)O[C@@H]2[C@@H](O)[C@H](C)O[C@@H](OC3C4C=COC(O[C@@H]5O[C@H](CO)[C@@H](O)[C@H](O)[C@H]5O)C4C4(CO)OC34)[C@@H]2O)cc1OC", "note": "(some centres undefined)", "Potency": "inactive"},
      {"smiles": "CCC(C)C(=O)O[C@@H]1[C@@H](O)[C@@H](O[C@H]2O[C@H](CO)[C@@H](O)[C@H](O)[C@H]2O)O[C@H](CO)[C@H]1O", "note": "(some centres undefined)", "Potency": "inactive"},
      {"smiles": "C=C1C(=O)OC2CC(C)=C(C(C)CCCO[C@@H]3O[C@H](CO)[C@@H](O)[C@H](O)[C@H]3O)C(O)C12", "note": "(some centres undefined)", "Potency": "inactive"},
      {"smiles": "CCC(C)(O)C(O)C(=O)OCc1ccc(O[C@@H]2O[C@H](CO)[C@@H](O)[C@H](O)[C@H]2O)cc1", "note": "(some centres undefined)", "Potency": "inactive"},
      {"smiles": "C/C=C(\\C)C(=O)O[C@@H](C)[C@H]1CC[C@]2(O)C3CCC4C[C@@H](OC5CC(OC)C(OC6CC(OC)C(OC7CC(OC)C(OC8OC(C)C(OC9OC(CO)C(O)C(O)C9O)C(OC)C8O)C(C)O7)C(C)O6)C(C)O5)CC[C@]4(C)C3[C@H](O)[C@@H](O)[C@]12C", "note": "(some centres undefined)", "activity change, negative = inhibition": "-0.387% [at 9.73 µM]"},
      {"smiles": "CC1CCC(=O)CC(O)C(O)CC(=O)O1", "note": "(centres undefined)", "Potency": "inactive"},
      {"smiles": "CC1=C(C)C(=O)OC(C(C)(O)C2CCC3C4CC=C5CC(OC6OC(COC7OC(CO)C(O)C(O)C7O)C(O)C(O)C6O)CC(O)C5(C)C4CCC32C)C1", "note": "(centres undefined)", "Potency": "inactive"}
    ]}
  ]
}
